Results on 7 molecules are retold here after PubChem BioAssay (EPA / NIEHS).

Results filed as inconclusive are left out. Active and inactive are the calls of the source. The calls were made as follows: active = hit-call score of the fitted dose curve at least 0.9, where 1 is the maximum; inconclusive = response in the unintended direction; inactive = score below 0.9.

Chain of rat Neurotensin Receptor (NTS), Ntsr1 (gene 366274) (P20789 whole entry, looked up): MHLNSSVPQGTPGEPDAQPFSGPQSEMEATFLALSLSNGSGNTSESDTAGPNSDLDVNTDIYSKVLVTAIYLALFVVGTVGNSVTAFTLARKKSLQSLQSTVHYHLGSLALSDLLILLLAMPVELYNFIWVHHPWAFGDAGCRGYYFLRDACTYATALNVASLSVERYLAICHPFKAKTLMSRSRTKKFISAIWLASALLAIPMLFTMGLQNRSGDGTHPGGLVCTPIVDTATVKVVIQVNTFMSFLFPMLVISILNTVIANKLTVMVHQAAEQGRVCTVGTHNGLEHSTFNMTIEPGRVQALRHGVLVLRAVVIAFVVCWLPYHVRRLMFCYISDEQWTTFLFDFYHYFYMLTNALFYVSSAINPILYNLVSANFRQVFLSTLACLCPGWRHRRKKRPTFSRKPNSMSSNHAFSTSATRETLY

The target in one experiment is rat Neurotensin Receptor (NTS), Ntsr1 (gene 366274) (UniProt P20789). Briefly: NVS_GPCR_rNTS: NovaScreen (NVS) G Protein-Coupled Receptor Assay for rat Neurotensin Receptor (NTS) (AID 2283308). The method in brief:
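Rat forebrain membranes; radioligand binding with competitive displacement, read by filter-based scintillation counting 1 h after dosing. Primary screen in duplicate at 25 uM; actives (e.g., 30% inhibition) rerun in concentration-response up to 50 uM, loss-of-signal versus DMSO.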
As to `Cc1cn([C@H]2C[C@H](N=[N+]=[N-])[C@@H](CO)O2)c(=O)[nH]c1=O`, the outcome was inactive.

Take `COC(=O)c1ccccc1C(=O)O`: the molecule was called inactive.

For the molecule `COC(=O)c1ccc(I)cc1S(=O)(=O)NC(=O)Nc1nc(C)nc(OC)n1`, the outcome was inactive.

For a further experiment, the target named is Voltage-dependent N-type calcium channel subunit alpha-1B (Rattus norvegicus) (UniProt Q02294). In words: NVS_IC_rCaChN: NovaScreen (NVS) Ion Channel Assay for rat Calcium Channel, Type N (CaChN) (AID 2283317).
`CCCC(=O)OCCC(C)C`: the outcome was inactive.

Consider `CCCCCCCCCCCCCCCS(=O)(=O)Oc1ccccc1`, for which the result was inactive.

In the case of `CCCOc1ccc(S(=O)(=O)N2CCN(CC)CC2)cc1-c1nc2c(CC)n(Cc3ccccn3)nc2c(=O)[nH]1`, the result was inactive.

As to `OCC(CO)(CO)CO`, the result was inactive.
